Screening data as filed in PubChem.
A selection: hits, their analogues and other compounds. The true share with any hit is near 11%.
PNC assembly inh: blocks assembly of the perinucleolar compartment; PC3M PTB-GFP, PNC prevalence imaging, 16 h; active compounds read low; activity change (PNC), negative = inhibition, % at 10 µM; hit rate 3.1% among 140,000; AID 2417;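 active means readout at or below -70, meaning at least 70% loss of cells showing the perinucleolar compartment, a nuclear body marking cancer cells; inconclusive means readout between -30 and a set limit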
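Read-out is percentage of cells bearing a perinucleolar compartment, from automated 20x imaging of fixed, Hoechst-stained PC3M PTB-GFP cells. Cells were seeded 4 h, then exposed 16 h to compound (23 nl of library stock) in duplicate plates.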
ALDH1A1 block: inhibitors of human aldehyde dehydrogenase 1A1. P00352. Purified ALDH1A1, NADH fluorescence, propionaldehyde substrate. Potency, µM (series often up to 75.3 µM), usual class: inhibitors. hit rate 7.3% among 220,000. AID 1030
HPGD block: inhibitors of human 15-hydroxyprostaglandin dehydrogenase (HPGD) | P15428 | purified HPGD, NADH fluorescence kinetic, PGE2 substrate | Potency, µM, actives largely listed as inhibitors | hit rate 4.3% among 150,000 | AID 894
Target sequence (P15428 whole entry, looked up): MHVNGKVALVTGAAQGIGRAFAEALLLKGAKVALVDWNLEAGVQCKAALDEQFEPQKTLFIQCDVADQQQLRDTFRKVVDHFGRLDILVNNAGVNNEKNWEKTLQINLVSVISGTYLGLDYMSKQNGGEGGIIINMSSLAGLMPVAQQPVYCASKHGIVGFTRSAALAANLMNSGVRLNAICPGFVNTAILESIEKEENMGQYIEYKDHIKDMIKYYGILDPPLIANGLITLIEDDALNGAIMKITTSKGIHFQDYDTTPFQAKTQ
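20 nM HPGD preincubated 15 min at room temperature with compound in 50 mM Tris-HCl pH 8, 0.01% Tween 20. Started with 1 mM NAD+ and 30 uM prostaglandin E2; NADH fluorescence (360/450 nm) read 5 times over 30-s intervals, last minus first.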
Numbers stand for hits; - = inactive; ? = inconclusive; . = no result shown; [ ] = dose if it differs, or a comment. Unless noted, the call rests on the fitted dose curve; in most records, active means well fitted inhibition curve with a large enough effect (not every such curve was filed as active); inconclusive means small, poorly fitted or top-dose-only effect, or another doubt; inactive means no such curve, though single readings can be large or run the other way.

SMILES | PNC assembly inh | ALDH1A1 block | HPGD block
O=C(Nc1ccccc1-c1ccccc1)c1cccc([N+](=O)[O-])c1 | - | 7.9µM | -
CCOc1ccc(S(=O)(=O)N2CCCCCC2)cc1 | ? | - | -
COc1ccc(C(C)=O)cc1COC(=O)c1ccc(S(=O)(=O)N2CCOCC2)cc1 | - | ? | -
O=C(NC(=S)NCCc1ccccc1)c1ccccc1 | ? | 16µM | -
COc1ccc(OC)c(-n2c(SCC(N)=O)nnc2-c2c[nH]c3ccccc23)c1 | - | - | -
COc1ccccc1-c1cc(-c2ccc(C)cc2)nc(SCc2nnc(-c3ccccc3)o2)c1C#N | - | ? | ?
COc1ccc(CN=C(Nc2ccccc2)SC2CC(=O)NC2=O)cc1 (stereo not drawn) | . | - | .
COc1cc(S(=O)(=O)N2CCCCCC2)ccc1Cl | - | - | -
Cc1cc(S(=O)(=O)N2CCCOC2CNC(=O)C(=O)NCc2ccco2)ccc1F (stereo not drawn) | . | 10µM | .
O=C1c2ccccc2C(Nc2ccccc2)N1c1ccc(Cl)cn1 (stereo not drawn) | - | ? | -
Cc1ccc2c(c1)C(=O)C(=O)N2CCCOc1ccccc1 | . | 0.11µM | .
CCN(CC)CCCCC1CCN(CC(=O)N2c3ccccc3C(=O)Nc3cccnc32)CC1 | . | - | -
CN(CCOc1ccc(-c2ccn(S(=O)(=O)c3c(Cl)cccc3Cl)n2)cc1)c1ccccn1 | - | - | -
CC(=O)c1ccccc1NC(=O)COC(=O)CCCN1C(=O)c2cccc3cccc(c23)C1=O | - | ? | ?
CN(CC(=O)Nc1c(Cl)cccc1Cl)C(=O)CCCN1C(=O)c2ccccc2C1=O | - | ? | -
O=C(CSc1nnc(CNC(=O)c2c(F)cccc2Cl)o1)Nc1ccc2c(c1)OCCO2 | ? | 18µM | -
Cc1[nH]c2ccccc2c1C(=O)C(=O)NCCOc1ccccc1 | . | - | .
O=C(CN1CCN(Cc2ccc3c(c2)OCO3)CC1)Nc1ccc(N2CCOCC2)cc1 | . | - | .
O=C(Nc1ccc(Cl)c(Cl)c1)Nc1ccc(N2CCCC2)c(S(=O)(=O)Nc2ccccc2Cl)c1 | - | - | -
O=c1c(CN2CCN(Cc3ccccc3)CC2)coc2ccc(Cl)cc12 | - | 8.9µM | -
O=C(OC1CCN(c2ccc([N+](=O)[O-])cc2)CC1)c1ccccc1 | - | - | -
O=S(=O)(NC1CC2CCC1C2)c1ccc2c(c1)OCCO2 (stereo not drawn) | - | ? | -
COc1ccc(C2(C(=O)NCCCN3CCOCC3)CCOCC2)cc1 | - | - | .
Cc1cc(S(=O)(=O)Nc2nc(CN3CCOCC3)nc3sc4c(c23)CCCC4)ccc1F | - | 14µM | -
NC(=O)c1sc2nc(N3CCOCC3)c3c(c2c1N)CCCC3 | - | ? | ?
SMILES | PNC assembly inh | ALDH1A1 block | HPGD block
Cn1c(=O)c2c(nc(SCC(=O)NCc3ccc4c(c3)OCO4)n2Cc2ccc(Cl)cc2)n(C)c1=O | -100.0 | - | -
COc1ccc(C=O)cc1COc1c(F)c(F)cc(F)c1F | - | ? | -
COc1cc([N+](=O)[O-])ccc1NC(=O)C[n+]1ccccc1 | - | 14.1µM | -
O=C(Cc1ccc(Br)cc1)N1CCN(c2ccccc2O)CC1 | - | ? | -
Cc1cc2c(cc(C(=O)OCC(=O)NCc3ccco3)n2C)s1 | - | - | 14µM
O=C(Nc1nccs1)c1cnccn1 | -100.0 | - | -
Cn1c(=O)[nH]c(=O)c2c1nc(NCCCO)n2CCCc1ccccc1 | - | - | -
Cc1nnc(SC(C)C(=O)NC2CCCc3ccccc32)n1-c1ccccc1 (stereo not drawn) | ? | - | .
Cc1nc(CC(C)C)cc(C(=O)N2CCCC(CNS(=O)(=O)c3cccs3)C2)n1 (stereo not drawn) | . | - | .
CCc1nc(SCc2cccnc2)[nH]c(=O)c1C | ? | - | 25µM
O=C(CCSCc1cccc(Cl)c1)NC1CCCC1 | - | - | 14µM
CN(C)c1ccc2c3c(ccc(N(C)C)c13)COC2 | . | - | .
O=C(C1CCCO1)N1CCN(Cc2nc3ccccc3c(=O)[nH]2)CC1 (stereo not drawn) | -135 | ? | -
O=C(c1cc2c(s1)CCCC2)N1CCN(S(=O)(=O)c2ccccc2C(F)(F)F)CC1 | - | ? | -
O=C(C1=C(O)C(=O)N(Cc2ccco2)C1c1ccccc1)c1cccs1 (stereo not drawn) | - | - | -
CC(=O)C1C(c2ccc(F)c(F)c2)NC(=O)NC1(O)C(F)(F)F (stereo not drawn) | - | - | -
Cc1ccc(C(C[N+](=O)[O-])c2c(-c3ccccc3O)[nH][nH]c2=O)cc1 (stereo not drawn) | - | 20µM | -
O=C(CSc1nnc(-c2ccncc2)n1Cc1ccccc1)NC1CCCc2ccccc21 (stereo not drawn) | - | - | -
O=C1[C@H]2[C@H](ON3CCCC[C@H]23)C(=O)N1c1cccc(C(F)(F)F)c1 | . | - | .
CC(=O)N1CCCc2cc(S(=O)(=O)NCc3ccc(C)cc3)ccc21 | - | ? | -
Cc1ccc(NC(=O)c2ccc(Cn3cc([N+](=O)[O-])cn3)cc2)c(C)c1 | - | - | -
O=C1CSCN1c1ccc(Cl)cc1 | . | - | .
CCC1CCC2(CC1)NC(CO)(CO)CO2 (stereo not drawn) | ? | - | -
Cc1oc2c(c1C(=O)Nc1cccc3ccccc13)CCCC2 | - | ? | -
O=C(CSc1nnc(-c2cccnc2)o1)c1cc2ccccc2oc1=O | -99 | ? | -
SMILES | PNC assembly inh | ALDH1A1 block | HPGD block
O=[N+]([O-])c1ccc(/C=N/NC(=S)Nc2ccccc2C(F)(F)F)o1 | ? | ? | -
Cc1cccc(CNc2cc(-c3ccoc3)ncn2)c1 | . | ? | 20µM
CCCn1c(O)c(N=NC(=O)c2ccco2)c2ccccc21 | - | ? | -
O=C(COC(=O)c1ccc(S(=O)(=O)N2CCCC2)cc1)Nc1ccc(N2CCOCC2)cc1 | . | - | .
C[N+]1(CCOc2ccc([N+](=O)[O-])cc2)CCOCC1 | - | - | -
COc1ccc(C(=O)Nc2ccc(S(=O)(=O)NCc3ccco3)cc2)cc1OC | - | - | -
O=C(Nc1ccc(O)cc1C(=O)O)c1cccs1 | . | - | .
Cc1ccc(S(=O)(=O)c2cnc(-c3ccccc3)nc2Oc2ccccc2)cc1 | - | ? | -
C=CCn1nnc2sc3c(c2c1=O)CCC(C)C3 (stereo not drawn) | - | 17.8µM | -
COc1ccc(NC(C)=O)cc1C#N | . | 3.2µM | .
Cc1ccccc1-n1cnc2cc(NCc3cccs3)ccc21 | - | - | ?
CCOC(=O)c1sc(NC(=O)COC(=O)CNC(=O)c2ccco2)c(C(=O)OCC)c1C | ? | 28µM | -
CCCn1ncc(CN2CCC(CO)(CC3CCCCO3)CC2)c1C (stereo not drawn) | . | - | .
O=C(c1ccccc1F)N1CCN(c2ccc([N+](=O)[O-])c(N3CCOCC3)c2)CC1 | . | 0.71µM | .
O=C(c1ccc(C(F)(F)F)cc1)N1CCCCC1 | - | - | 2.8µM
CSc1ccc(CN(C)C(C)C(=O)NCc2ccccc2)cc1 (stereo not drawn) | . | - | .
C[C@@H]1NC(=O)[C@@H](C)COC(=O)[C@H](C)NC(=O)[C@@H](C)COC1=O | . | -[13.5 µM] | .
CC(C)C(C)NC(=O)COc1ccc(S(=O)(=O)N2CCOCC2)cc1[N+](=O)[O-] (stereo not drawn) | - | ? | -
